Assay results: ChEMBL document CHEMBL3433997, “St. Jude Leishmania screening dataset” (2016)
Values joined by “and” are separate entries in the source; they are usually repeats but may differ in a detail not shown here. Equal values may be shown once.

biological target: Glucose transporter (Leishmania mexicana) (UniProt O61059); assay: ST_JUDE_LEISH: Cytotoxicity at 2uM final concentration against transgenic Leishmania Mexicana promastigotes LmGT2 that are glucose transport deficient and complemented with the L. Mexicana glucose transporter 2. Activity is measured by DNA content using SYBR green in vitro; format: functional

Row | Compound | inhibition
1 | CCCc1ccc(NC(=O)c2ccc(CN3CCCN(CC4CCCCC4)CC3)cc2)cc1 | 5.46%
2 | NC1=NC(c2ccccc2)(c2cccc(O)c2)C(=O)N1CCCc1ccccc1 (stereo not given) | 6.85% and 0.63%
3 | CC(C)c1ccc(CN2CCC(NC(=O)c3ccc(-c4ccccc4F)s3)CC2)cc1 | -1.39%
4 | Nc1nc(N)c2cc(N(Cc3ccccc3)Cc3ccccc3)ccc2n1 | 10.8%
5 | Cc1nnsc1C(=O)Nc1ccc(-c2cccc(-c3nc4cc(F)ccc4[nH]3)c2)cc1 | -2.69%
6 | CC(Cc1ccc(OCCCCOc2ccccc2)cc1)NCCc1ccc(Oc2ccccc2)cc1 (stereo not given) | 78.2%
7 | CCOc1cc2c(cc1OCC)C(c1cc(OC)c(O)cc1Cl)NCC2 (stereo not given) | 2.79%
8 | CNc1ccc(CNCc2ccc(-c3ccc(-c4nc5cc(C(F)(F)F)ccc5[nH]4)cc3)cc2)cc1 | 9.71%
9 | CC(CCCC(=O)Nc1ccc(CC(C)NCCc2cccc(Cl)c2)cc1)NCCc1cccc(Cl)c1 (stereo not given) | 1.32%
10 | CC1(C)NC(N)=NC(=N)N1OCCc1ccccc1 | 0.66%
11 | CCc1cccc(NC(=O)c2ccc(CN3CCCN(CC4CCCCC4)CC3)cc2)c1 | 13.4%
12 | CCCc1cc(C)ccc1OCCCON1C(N)=NC(N)=NC1(C)C | 25.9%
13 | COc1ccc(NC(=O)c2ccc(-c3nc(-c4cccc(C(F)(F)F)c4)cs3)cc2)cc1N1CCN(C)CC1 | 2.01%
14 | CCOc1cc(Cl)c(C(C)NC(=O)c2cccc(OC)c2)cc1OCC (stereo not given) | 4.84%
15 | Cc1cccc2nc(-c3cccc(-c4cccc(NC(=O)c5csnn5)c4)c3)[nH]c12 | -0.76%
16 | COc1c(C2CCN(CCCCNC(=O)c3ccc(-c4ccc(Cl)cc4)c(O)c3)CC2)ccc2c1CCCC2 | 0.11%
17 | c1ccc(CN2CCc3cc4nccc(N5CCNCC5)c4cc32)cc1 | 0.88%
18 | COc1ccc2nccc([C@@H](O)CN3CCC(NCc4cc5c(F)ccc(F)c5[nH]4)CC3)c2n1 | 87.2%
19 | CC(=O)Nc1cccc(/C=C/C(=O)N2CCC(N3CCCCC3)CC2)c1 | 5.39%
20 | CON(CCCN(C)C)C(=N)N | 0.26%

Row | Compound | inhibition
21 | COc1ccc2nccc([C@@H](O)CN3CCC(NCc4ccc5c(c4)sc(=O)n5C)CC3)c2c1 | -1.7%
22 | NCCCN(Cc1ccc(Cl)c(Cl)c1)C(=O)Nc1ccc(Cl)c(Cl)c1 | 10.1%
23 | O=C(/C=C/c1ccc(Br)cc1)NCCCCCN1CCC(c2c[nH]c3ccccc23)CC1 | 12.7%
24 | Cc1cc(C)c2cc(CNCCCNc3nc4ccccc4[nH]3)[nH]c2c1 | 2.91%
25 | CC(C)(C)c1ccc(CN2CCCCC(NC(=O)c3cc(-c4ccccc4Cl)cs3)C2)cc1 (stereo not given) | 1%
26 | Cc1c[nH]c(CCNC(=O)c2cc(-c3ccc(Cl)cc3)cs2)n1 | 2.79%
27 | C=CCOc1ccc(CNC2CCN(Cc3ccccc3)CC2)cc1Br | 0.3%
28 | CCN1CCC(N(Cc2ccc(-c3ccc(C(F)(F)F)cc3)cc2)C(=O)Cn2c(SCc3cccc(F)c3F)cc(=O)c3ccccc32)C1 (stereo not given) | -0.18%
29 | CCN(CCCN1CCCCC1)c1cc(C)nc(Nc2cc(C(F)(F)F)ccc2C)n1 | 0%
30 | CCOc1cccc(C2c3c(oc4ccccc4c3=O)C(=O)N2CCN(CC)CC)c1 (stereo not given) | 3.34%
31 | CC(C)(C)c1cc([N+](=O)[O-])cc(C(=O)Nc2ccccc2C(F)(F)F)c1O | -1.86%
32 | CCc1cn(CCS(C)(=O)=O)c2ccc(C(=O)N[C@@H](Cc3ccccc3)[C@H](O)CNC(C)(C)CCCC(C)C)cc12 | 6.22%
33 | Cc1[nH]c2ccccc2c1C(=O)CSc1nn(-c2ccccc2)c(=S)s1 | 2.44%
34 | CCCn1c(Sc2ccc(C#N)c([N+](=O)[O-])c2)nnc1-c1ccc(N(C)C)cc1 | 3.14%
35 | O=C(Nc1ccc(C(=O)OCC2CCCN3CCCCC23)cc1)c1ccc(Cl)c(Cl)c1 (stereo not given) | 0.18%
36 | O=C(c1ccc(F)c2ccccc12)N1CCc2cc3nccc(N4CCN5CCC[C@H]5C4)c3cc21 | 0.27%
37 | Cn1c(=O)c(-c2c(Cl)cccc2Cl)cc2cnc(Nc3ccc(N4CCOCC4)cc3)nc21 | 11.6%
38 | CNCCNCc1cccc(-c2cccc(-c3nc4cccc(C)c4[nH]3)c2)c1 | 0.35%
39 | O=C(Nc1cccc(-c2cccc(CN3CCCC3)c2)c1)c1cccc(Cl)c1 | 4.9%
40 | Cc1nnc(-c2ccc3ccccc3c2)c2cn(-c3cccc([N+](=O)[O-])c3)nc12 | 3.91%
